Some of the results follow. How many sequences the whole screen found active is unknown.
Target: furin, P09958
Assay: furin cleavage Z-score vs untreated control; higher = more cleavage, active = 3.5 or more, inactive = 1 or less, 8 variable residues between constant flanks
Method: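 Multiplexed peptide-cDNA fusion cleavage assay. 8-mer variable peptides flanked by constant Cys-Ala (N-term) and Ala-Gly-Asn-Ala-Ser-Ala-Ser-Ala (C-term) and conjugated to a cDNA oligonucleotide were bead-immobilised via the N-terminus. They were treated with purified furin at a 1:10 enzyme:substrate ratio in 50 mM HEPES pH 7.5, 1 mM CaCl2, 100 mM NaCl for 7.5, 15 or 30 min. Released cDNA was counted by next-generation sequencing, and log counts versus no-furin controls were lowess-adjusted and converted to robust Z-scores.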

furin, P09958, sequence (P09958 whole entry): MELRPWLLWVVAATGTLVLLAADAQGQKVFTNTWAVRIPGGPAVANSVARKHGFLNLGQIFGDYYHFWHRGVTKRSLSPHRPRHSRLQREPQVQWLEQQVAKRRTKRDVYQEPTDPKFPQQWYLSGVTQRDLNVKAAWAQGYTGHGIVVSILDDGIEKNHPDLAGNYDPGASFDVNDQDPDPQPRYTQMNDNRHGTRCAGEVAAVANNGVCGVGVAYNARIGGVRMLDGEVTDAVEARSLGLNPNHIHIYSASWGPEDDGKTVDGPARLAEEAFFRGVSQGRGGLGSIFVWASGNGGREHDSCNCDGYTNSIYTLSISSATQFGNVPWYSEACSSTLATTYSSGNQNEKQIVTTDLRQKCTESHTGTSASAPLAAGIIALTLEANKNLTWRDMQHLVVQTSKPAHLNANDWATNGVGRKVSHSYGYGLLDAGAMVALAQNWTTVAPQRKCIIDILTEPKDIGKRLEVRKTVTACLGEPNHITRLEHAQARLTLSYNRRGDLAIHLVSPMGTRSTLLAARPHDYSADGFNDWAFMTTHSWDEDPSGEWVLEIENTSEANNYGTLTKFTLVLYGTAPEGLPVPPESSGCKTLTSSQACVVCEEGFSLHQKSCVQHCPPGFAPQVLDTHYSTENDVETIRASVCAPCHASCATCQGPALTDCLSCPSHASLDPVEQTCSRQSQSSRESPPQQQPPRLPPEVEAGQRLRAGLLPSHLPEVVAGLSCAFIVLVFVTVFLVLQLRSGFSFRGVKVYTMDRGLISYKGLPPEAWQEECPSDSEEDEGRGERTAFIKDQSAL

CAEIVTSTWVAGNASASA [HC2164]
furin cleavage Z-score (7.5 min): -0.266 (inactive) | furin cleavage Z-score (15 min): -1.49 (inactive) | furin cleavage Z-score (30 min): 1.35

CAVVCCSMSPAGNASASA [HC2099]
furin cleavage Z-score (7.5 min): -0.463 (inactive) | furin cleavage Z-score (15 min): -1.06 (inactive) | furin cleavage Z-score (30 min): -1.28 (inactive)

CAREARGSSRAGNASASA [FS-2907]
furin cleavage Z-score (7.5 min): -0.25 (inactive) | furin cleavage Z-score (15 min): -0.261 (inactive) | furin cleavage Z-score (30 min): -1.18 (inactive)

CAEKTTPCSGAGNASASA [HC1974]
furin cleavage Z-score (7.5 min): -1.24 (inactive) | furin cleavage Z-score (15 min): -0.951 (inactive) | furin cleavage Z-score (30 min): -0.151 (inactive)

CALGLLQTASAGNASASA [HC1027]
furin cleavage Z-score (7.5 min): -0.682 (inactive) | furin cleavage Z-score (15 min): -0.203 (inactive) | furin cleavage Z-score (30 min): 0.0385 (inactive)

CAVMAQLLRIAGNASASA [HC327]
furin cleavage Z-score (7.5 min): -0.76 (inactive) | furin cleavage Z-score (15 min): -0.535 (inactive) | furin cleavage Z-score (30 min): -1.17 (inactive)

CAEVVTSTCVAGNASASA [HC2240]
furin cleavage Z-score (7.5 min): -0.298 (inactive) | furin cleavage Z-score (15 min): -0.394 (inactive) | furin cleavage Z-score (30 min): -0.1 (inactive)

CANPSVAATLAGNASASA [HC788]
furin cleavage Z-score (7.5 min): -2.1 (inactive) | furin cleavage Z-score (15 min): 0.787 (inactive) | furin cleavage Z-score (30 min): 0.461 (inactive)

CAQPHRAQRSAGNASASA [FS-1153]
furin cleavage Z-score (7.5 min): 6.97 (active) | furin cleavage Z-score (15 min): 6.29 (active) | furin cleavage Z-score (30 min): 6.74 (active)

CAEYRRRGRSAGNASASA [FS-1123]
furin cleavage Z-score (7.5 min): 4.99 (active) | furin cleavage Z-score (15 min): 5.3 (active) | furin cleavage Z-score (30 min): 5.5 (active)

CAKNIRRGRSAGNASASA [FS-342]
furin cleavage Z-score (7.5 min): 8.62 (active) | furin cleavage Z-score (15 min): 9.43 (active) | furin cleavage Z-score (30 min): 6.74 (active)

CAEDTTPCSGAGNASASA [HC1971]
furin cleavage Z-score (7.5 min): 0.299 (inactive) | furin cleavage Z-score (15 min): -1.06 (inactive) | furin cleavage Z-score (30 min): -0.5 (inactive)

CAADGGCSGGAGNASASA [HC811]
furin cleavage Z-score (7.5 min): -1.33 (inactive) | furin cleavage Z-score (15 min): -0.697 (inactive) | furin cleavage Z-score (30 min): -0.396 (inactive)

CAERVTSTWVAGNASASA [HC2173]
furin cleavage Z-score (7.5 min): -0.173 (inactive) | furin cleavage Z-score (15 min): -0.632 (inactive) | furin cleavage Z-score (30 min): -2.09 (inactive)

CACPNSSIVYAGNASASA [HC264]
furin cleavage Z-score (7.5 min): 0.0997 (inactive) | furin cleavage Z-score (15 min): 0.251 (inactive) | furin cleavage Z-score (30 min): -0.406 (inactive)

CARPPRSPDHAGNASASA [FS-2740]
furin cleavage Z-score (7.5 min): 4.56 (active) | furin cleavage Z-score (15 min): 5.51 (active) | furin cleavage Z-score (30 min): 4.52 (active)

CAAAPGAATAAGNASASA [HC1071]
furin cleavage Z-score (7.5 min): -1.75 (inactive) | furin cleavage Z-score (15 min): 0.135 (inactive) | furin cleavage Z-score (30 min): -1.91 (inactive)

CARPPRSIVTAGNASASA [FS-2439]
furin cleavage Z-score (7.5 min): 2.64 | furin cleavage Z-score (15 min): 4.75 (active) | furin cleavage Z-score (30 min): 6.76 (active)

CARPQRLIDHAGNASASA [FS-3020]
furin cleavage Z-score (7.5 min): -0.401 (inactive) | furin cleavage Z-score (15 min): -0.141 (inactive) | furin cleavage Z-score (30 min): -0.235 (inactive)

CARTGRSIVYAGNASASA [FS-2465]
furin cleavage Z-score (7.5 min): 2.57 | furin cleavage Z-score (15 min): 5.05 (active) | furin cleavage Z-score (30 min): 6.39 (active)

CARPRRLSTAAGNASASA [FS-3022]
furin cleavage Z-score (7.5 min): -0.374 (inactive) | furin cleavage Z-score (15 min): 0.291 (inactive) | furin cleavage Z-score (30 min): 1.13

CARPKKRAETAGNASASA [FS-1760]
furin cleavage Z-score (7.5 min): -0.848 (inactive) | furin cleavage Z-score (15 min): 2.01 | furin cleavage Z-score (30 min): 0.187 (inactive)

CARPPRSATAAGNASASA [FS-2058]
furin cleavage Z-score (7.5 min): 1.66 | furin cleavage Z-score (15 min): 4.98 (active) | furin cleavage Z-score (30 min): 3.61 (active)

CARTGRSREVAGNASASA [FS-3105]
furin cleavage Z-score (7.5 min): 0.737 (inactive) | furin cleavage Z-score (15 min): -1.37 (inactive) | furin cleavage Z-score (30 min): 1.18

CARPVRGIHTAGNASASA [FS-3030]
furin cleavage Z-score (7.5 min): 1.52 | furin cleavage Z-score (15 min): 0.149 (inactive) | furin cleavage Z-score (30 min): 3.15

CASGTFPINAAGNASASA [HC1189]
furin cleavage Z-score (7.5 min): -0.56 (inactive) | furin cleavage Z-score (15 min): -1.29 (inactive) | furin cleavage Z-score (30 min): -0.783 (inactive)

CAGGCSGGAYAGNASASA [HC812]
furin cleavage Z-score (7.5 min): 0.0451 (inactive) | furin cleavage Z-score (15 min): -0.928 (inactive) | furin cleavage Z-score (30 min): -1.91 (inactive)

CAFLVQAWKSAGNASASA [HC1472]
furin cleavage Z-score (7.5 min): -0.545 (inactive) | furin cleavage Z-score (15 min): -1.14 (inactive) | furin cleavage Z-score (30 min): 0.129 (inactive)

Reference: the supplement of paper PMC3545927
